# Assay results as given in the supplement of paper PMC9135407.
# Where “and” joins values, the source holds several entries; their conditions need not be identical. Equal values may be shown once. Where a name gives a salt, the structure may show the parent alone. The campaign covered roughly 5,800 compounds. About 620 (11%) showed activity. For the sample, actives were picked, then their nearest neighbours and some compounds at random. A number with no mark means an inactive call.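 How the source made its calls: active = score above a cut-off or among the top three wells of a plate; in these data no inactive exceeds 0.85.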
# Tested on: primary human hepatic stellate cells (donor 1)
# Assay: scaled lipid accumulation score (0 = DMSO-like, 1 = nortriptyline-like); higher = stronger HSC inactivation (lipid re-accumulation), active = hit call of the paper
# Conditions: 48 h
# [1] = library stock concentration: 10 mM
# [2] = library stock concentration: 1 mM
# [3] = library stock concentration: 3.33 mM
compound,measurement,setting,value
CCN1CCC[C@H]1CNC(=O)c1c(O)c(Cl)cc(Cl)c1OC [S(+)-Raclopride L-tartrate],scaled lipid accumulation score,[1],≤ 0
CCN1CCC[C@H]1CNC(=O)c1c(O)c(Cl)cc(Cl)c1OC [Raclopride],scaled lipid accumulation score,[1],≤ 0 and ≤ -0.006
CCc1cc(Cl)c(OC)c(C(=O)NC[C@@H]2CCCN2CC)c1O,scaled lipid accumulation score,[1],0.351
CCc1cc(Cl)c(OC)c(C(=O)NC[C@@H]2CCCN2CC)c1O.Cl [Eticlopride hydrochloride],scaled lipid accumulation score,[1],0.978 (active)
"CCCCC[C@H](O)/C=C/[C@@H]1[C@@H](C/C=C\CCCC(=O)O)[C@@H](O)C[C@@H]1O [9a,11b-Prostaglandin F2]",scaled lipid accumulation score,[2],≤ -0.021
CCCCC[C@H](O)/C=C/[C@@H]1[C@@H](C/C=C\CCCC(=O)O)[C@@H](O)C[C@@H]1O [11.beta.-Prostaglandin F2.alpha.],scaled lipid accumulation score,[2],≤ 0
CCCCCCCCCCCCCCCCCCCCCCCCCCCCCCO [n-Triacontanol],scaled lipid accumulation score,[2],0.026
COc1ccccc1CNCCCCCCNCCCCCCCCNCCCCCCNCc1ccccc1OC [Methoctramine tetrahydrochloride],scaled lipid accumulation score,[1],0.621
O=C(O)Cc1ccccc1Nc1c(Cl)cccc1Cl,scaled lipid accumulation score,[1],≤ 0
O=C(O)Cc1ccccc1Nc1c(Cl)cccc1Cl [Diclofenac (sodium salt)],scaled lipid accumulation score,[2],≤ 0
Cl.Cl.Clc1ccccc1CNC[C@H]1CC[C@H](CNCc2ccccc2Cl)CC1,scaled lipid accumulation score,[1],1.48 (active)
O=C(O)Cc1ccccc1Nc1c(Cl)cccc1Cl [Diclofenac Diethylamine],scaled lipid accumulation score,[3],≤ 0
same,scaled lipid accumulation score,[1],≤ 0
O=C(O)Cc1ccccc1Nc1c(Cl)cccc1Cl [Diclofenac Potassium],scaled lipid accumulation score,[3],≤ 0
same,scaled lipid accumulation score,[1],≤ 0
O=C(O)Cc1ccccc1Nc1c(Cl)cccc1Cl [Diclofenac sodium],scaled lipid accumulation score,,0.036
same,scaled lipid accumulation score,library stock concentration: 6.3 mM,0.003
same,scaled lipid accumulation score,[1],≤ -0.07 and ≤ 0
O=C(O)Cc1ccccc1Nc1c(Cl)cccc1Cl [Diclofenac Sodium],scaled lipid accumulation score,[3],≤ 0
same,scaled lipid accumulation score,[1],0.007
Cc1ncc(CSSCc2cnc(C)c(O)c2CO)c(CO)c1O,scaled lipid accumulation score,[1],≤ 0
O=C1c2c(O)cc(CO)cc2C(OC2OC(CO)C(O)C(O)C2O)c2cccc(OC3OC(CO)C(O)C(O)C3O)c21 (stereo not given) [CASANTHRANOL [cascaroside A shown]],scaled lipid accumulation score,[1],≤ 0
CCCCCCCCCCCSCC(=O)O [3-Thiatetradecanoic Acid],scaled lipid accumulation score,[2],0.006
Cn1cc(-c2[nH]c3cc(NC(=O)[C@H](N)C4CCCCC4)cc4c3c2C=NNC4=O)cn1,scaled lipid accumulation score,[3],≤ 0
same,scaled lipid accumulation score,[1],0.077
